Consider 21 molecules from PubChem BioAssay (NCATS).

Inconclusive results are not listed. Values without a mark were called inactive. Active and inactive are the calls of the source. Calls follow the shape of the dose curve; as a rule, active = well fitted curve in the direction sought with a large enough effect; inconclusive = small, poorly fitted or top-dose-only effect, or another doubt; inactive = no such curve, though single readings can be large; an effect the other way counts as inactive or inconclusive.

Assay [1] concerns the target Rap guanine nucleotide exchange factor 3 (Homo sapiens) (UniProt O95398). Briefly: Confirmatory qHTS for antagonist of cAMP-regulated guanine nucleotide exchange factor 3 (EPAC1) (AID 1645880). Also: nearly all actives have a fitted effect of over 55% in size. Also: potency is read from the fitted curve at half-maximal effect. In a few lines: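 Nucleotide exchange uses 100 nM EPAC1, 250 nM RAP1B-BODIPY-GDP and 50 uM GDP, with compounds in a concentration-titration series. After 5 min at room temperature, fluorescence (480 nm ex/540 nm em) is read every 5 min for 30 min. Data are normalized to control ATA and DMSO.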

For assay [2] the target is unchanged. Description: Confirmatory qHTS for agonist of cAMP-regulated guanine nucleotide exchange factor 3 (EPAC1) (AID 1645881). Also: nearly all actives have a fitted effect of over 75% in size. Also: potency is read from the fitted curve at half-maximal effect.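 As to activation: EPAC1 catalysed release of BODIPY-GDP from Rap1B seen as fluorescence loss; 100% = effect of cAMP agonist control.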
Assay [3] addresses Rap guanine nucleotide exchange factor 4 (Homo sapiens) (UniProt Q8WZA2). Briefly: Confirmatory qHTS for agonist of cAMP-regulated guanine nucleotide exchange factor 4 (EPAC2) (AID 1645884).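 Also: nucleotide exchange releases bodipy-GDP from Rap1 and this lowers its fluorescence; % is scaled to controls: 0 for no effect and ±100 for the full control effect; nearly all actives have a fitted effect of over 65% in size.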
Assay [4] has the same target. Briefly: Confirmatory qHTS for antagonist of cAMP-regulated guanine nucleotide exchange factor 4 (EPAC2) (AID 1645885). Also: nearly all actives have a fitted effect of over 25% in size. Also: potency is read from the fitted curve at half-maximal effect. As to activity change, negative = inhibition: % is scaled to controls: 0 for no effect and ±100 for the full control effect.
In assay [5] the target is Rap guanine nucleotide exchange factor 3 (Homo sapiens) (UniProt O95398). Description: Counterscreen qHTS for antagonist of cAMP-regulated guanine nucleotide exchange factor 3 (EPAC1) (AID 1645888).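 Also: fluorescence loss as bound BODIPY-GDP is released from Rap1B; % of control where 0% means no effect.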 In a few lines:
(§1)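 Rap1B–BODIPY-GDP (250 nM) with 50 uM GDP; compounds pin-transferred to 9.74 nM–152 uM final (activator) or from 7.32 nM upwards (inhibitor). Fluorescence Ex/Em 480/540 nm read at 5 and 30 min, then after adding cAMP or buffer, at room temperature.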

For assay [6] the target is unchanged. Description: Counterscreen qHTS for agonist of cAMP-regulated guanine nucleotide exchange factor 3 (EPAC1) (AID 1645889). Also: nearly all actives have a fitted effect of over 40% in size. Also: potency is read from the fitted curve at half-maximal effect. As to activation: % of control where 0% means no effect. In short, it runs like this: as §1

Rap guanine nucleotide exchange factor 3 (Homo sapiens), sequence (O95398 whole entry, looked up): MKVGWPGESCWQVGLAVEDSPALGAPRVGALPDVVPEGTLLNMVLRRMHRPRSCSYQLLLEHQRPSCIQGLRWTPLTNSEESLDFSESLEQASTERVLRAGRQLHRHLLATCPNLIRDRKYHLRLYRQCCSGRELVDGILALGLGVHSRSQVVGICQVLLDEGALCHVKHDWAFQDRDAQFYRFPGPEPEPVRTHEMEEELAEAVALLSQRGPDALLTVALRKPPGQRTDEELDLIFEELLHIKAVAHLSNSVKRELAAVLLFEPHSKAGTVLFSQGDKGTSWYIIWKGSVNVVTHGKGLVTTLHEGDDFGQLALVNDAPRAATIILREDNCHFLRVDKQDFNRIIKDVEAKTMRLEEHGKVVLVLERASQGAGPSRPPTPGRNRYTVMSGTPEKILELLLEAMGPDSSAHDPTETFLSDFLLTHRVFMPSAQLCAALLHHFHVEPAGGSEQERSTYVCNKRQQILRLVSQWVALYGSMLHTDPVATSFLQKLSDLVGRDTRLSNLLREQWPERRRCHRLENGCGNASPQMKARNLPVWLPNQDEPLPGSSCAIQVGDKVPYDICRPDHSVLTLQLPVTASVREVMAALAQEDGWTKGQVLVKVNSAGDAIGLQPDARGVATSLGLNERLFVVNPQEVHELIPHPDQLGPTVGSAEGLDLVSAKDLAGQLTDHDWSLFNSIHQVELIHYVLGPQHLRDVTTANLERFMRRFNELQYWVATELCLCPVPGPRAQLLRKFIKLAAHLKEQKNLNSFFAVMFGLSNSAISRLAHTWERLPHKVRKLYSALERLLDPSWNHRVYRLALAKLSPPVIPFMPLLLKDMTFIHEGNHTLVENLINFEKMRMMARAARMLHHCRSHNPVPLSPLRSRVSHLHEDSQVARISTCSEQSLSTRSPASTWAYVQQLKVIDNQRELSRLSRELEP
Rap guanine nucleotide exchange factor 4 (Homo sapiens), sequence (Q8WZA2 whole entry, looked up): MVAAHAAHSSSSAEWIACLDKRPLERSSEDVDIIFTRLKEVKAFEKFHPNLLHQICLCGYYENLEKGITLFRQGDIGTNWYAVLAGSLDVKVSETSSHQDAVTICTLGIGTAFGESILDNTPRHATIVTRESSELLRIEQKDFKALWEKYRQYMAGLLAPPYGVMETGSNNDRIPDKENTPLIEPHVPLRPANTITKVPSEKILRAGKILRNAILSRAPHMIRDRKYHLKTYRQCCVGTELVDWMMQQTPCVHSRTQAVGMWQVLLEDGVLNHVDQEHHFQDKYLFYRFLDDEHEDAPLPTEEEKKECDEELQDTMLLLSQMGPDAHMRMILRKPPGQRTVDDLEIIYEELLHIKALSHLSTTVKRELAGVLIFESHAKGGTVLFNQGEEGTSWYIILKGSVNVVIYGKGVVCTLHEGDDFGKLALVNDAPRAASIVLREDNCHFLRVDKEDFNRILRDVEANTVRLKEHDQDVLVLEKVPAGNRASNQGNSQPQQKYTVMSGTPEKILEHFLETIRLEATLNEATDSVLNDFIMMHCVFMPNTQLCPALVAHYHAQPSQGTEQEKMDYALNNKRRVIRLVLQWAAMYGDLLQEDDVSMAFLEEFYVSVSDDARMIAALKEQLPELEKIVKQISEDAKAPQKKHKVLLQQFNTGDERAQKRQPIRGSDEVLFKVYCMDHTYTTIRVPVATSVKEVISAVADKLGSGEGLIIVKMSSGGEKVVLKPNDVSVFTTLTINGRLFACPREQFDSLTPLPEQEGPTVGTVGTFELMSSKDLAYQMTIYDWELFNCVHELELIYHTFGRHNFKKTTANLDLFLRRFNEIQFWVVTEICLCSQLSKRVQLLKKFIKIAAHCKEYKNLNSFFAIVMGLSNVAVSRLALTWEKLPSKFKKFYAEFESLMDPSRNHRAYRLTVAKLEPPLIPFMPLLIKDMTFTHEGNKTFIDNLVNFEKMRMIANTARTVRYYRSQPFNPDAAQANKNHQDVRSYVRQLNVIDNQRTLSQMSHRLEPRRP

With `CCOC(=O)/C(=C\c1ccc(N2CCC(c3ccccc3)=N2)cc1)C(C)=O`, the Potency result in assay [1] and in assay [4] was “inactive” each time. The Potency was 79.4 µM (active) in assay [2] and 12.6 µM (active) in assay [6]. Moreover, the activation in assay [3] was 15.2% [at 17.1 µM, percent relative to cAMP agonist control]. Also, the activity change, negative = inhibition in assay [5] is 28% [at 30.8 µM].

As to `CCCCn1c(N)c(N(CC(C)C)C(=O)C2CCN(C(=O)c3ccc(Cl)cc3)CC2)c(=O)[nH]c1=O`, the Potency result in assay [1], in assay [2], in assay [3], in assay [4], in assay [5] and in assay [6] was “inactive” each time.

`COc1ccccc1Sc1nc(-c2ccccc2)ncc1OC`: the Potency result in assay [1], in assay [2] and in assay [4] was “inactive” each time. In addition, the activation in assay [3] is 11.6% [at 17.1 µM, percent relative to cAMP agonist control]; in assay [6], 18.8% [at 30.8 µM]. The activity change, negative = inhibition in assay [5] is 8.06% [at 30.8 µM].

In the case of `COc1ccccc1Oc1ccnc2cc(Cl)ccc12`, the Potency result in assay [1], in assay [2] and in assay [4] was “inactive” each time. For the same molecule, the activation is 3.38% [at 17.1 µM, percent relative to cAMP agonist control] in assay [3] and 5.9% [at 30.8 µM] in assay [6]. The activity change, negative = inhibition in assay [5] is 3.13% [at 30.8 µM].

With `CCOC(=O)c1c(/N=C/C2=C(O)CC(C)(C)CC2=O)sc(C)c1C`, the Potency result in assay [1], in assay [2] and in assay [4] was “inactive” throughout. In addition, the activation is 5.64% [at 17.1 µM, percent relative to cAMP agonist control] in assay [3] and 1.97% [at 30.8 µM] in assay [6]. Moreover, in assay [5], the activity change, negative = inhibition was -9.9% [at 30.8 µM].

Consider `O=[N+]([O-])c1cc(Cl)ccc1NCCc1ccccn1`, for which the Potency result in assay [1], in assay [2] and in assay [4] was “inactive” in each case. In addition, the activation in assay [3] is -1.04% [at 17.1 µM, percent relative to cAMP agonist control]; in assay [6], -0.252% [at 30.8 µM]. Further, the activity change, negative = inhibition in assay [5] was -15.1% [at 30.8 µM].

Take `Cc1sc(N)c(C(=O)c2ccccc2Cl)c1C`: the Potency result in assay [1], in assay [2], in assay [3], in assay [5] and in assay [6] was “inactive” each time. Moreover, in assay [4], the Potency is 19 µM (active).

For the molecule `CC(C)Sc1nc2sccc2c(=O)n1-c1ccccc1`, the Potency result in assay [1], in assay [2], in assay [3], in assay [5] and in assay [6] was “inactive” each time. In addition, the Potency in assay [4] was 42.6 µM (active).

In the case of `Nc1ncnc2nc(Sc3ccc(Cl)cc3)[nH]c12`, the Potency entry in assay [1], in assay [2], in assay [3], in assay [4], in assay [5] and in assay [6] was “inactive” in each case.

With `N#Cc1c(/N=C/c2ccco2)sc2c1CCC2`, the Potency entry in assay [1], in assay [2] and in assay [4] was “inactive” in each case. Further, the activation in assay [3] was 2.45% [at 17.1 µM, percent relative to cAMP agonist control]; in assay [6] it was 7.28% [at 30.8 µM]. For the same molecule, in assay [5], the activity change, negative = inhibition was 0.743% [at 30.8 µM].

`O=C1C=C(N2CCOCC2)c2ccccc2C1=O`: the Potency in assay [1] is 39.8 µM (active). Also, the Potency result in assay [2] and in assay [4] was “inactive” in each case. The activation was -3.17% [at 17.1 µM, percent relative to cAMP agonist control] in assay [3] and 26.3% [at 30.8 µM] in assay [6]. In addition, in assay [5], the activity change, negative = inhibition is -11.6% [at 30.8 µM].

Regarding `COc1ccccc1CCc1nnc(CCC(=O)N(C)Cc2cccc3ncccc23)o1`, the Potency entry in assay [1], in assay [2], in assay [3], in assay [4], in assay [5] and in assay [6] was “inactive” each time.

As to `CCC(C)NC(=O)CS(=O)Cc1nc(-c2ccccc2C)oc1C` (stereo unspecified), the Potency result in assay [1], in assay [2], in assay [3], in assay [4], in assay [5] and in assay [6] was “inactive” in each case.

In the case of `Cc1ccc(NC(=O)CN2C(=O)N/C(=C/c3ccccc3OCc3cccc(C(=O)O)c3)C2=O)cc1`, the Potency in assay [1] was 31.6 µM (active). Besides, the Potency result in assay [2] and in assay [4] was “inactive” in each case. Also, the activation was -10.8% [at 17.1 µM, percent relative to cAMP agonist control] in assay [3] and 5.98% [at 30.8 µM] in assay [6]. For the same molecule, in assay [5], the activity change, negative = inhibition was -1.86% [at 30.8 µM].

On to `O=C(NCCOc1ccccc1-c1ccccc1)c1ccco1`, for which the Potency result in assay [1], in assay [2] and in assay [4] was “inactive” in each case. Also, the activation in assay [3] was 6.96% [at 17.1 µM, percent relative to cAMP agonist control]; in assay [6], 12.2% [at 30.8 µM]. Moreover, the activity change, negative = inhibition in assay [5] is -5.39% [at 30.8 µM].

Take `O=C(c1ccc(Cl)cc1)C(CN1CCCCC1)c1ccccc1` (stereo unspecified): in assay [1], the Potency is 37.9 µM (active). The Potency result in assay [2], in assay [3], in assay [4], in assay [5] and in assay [6] was “inactive” each time.

In the case of `COc1cc(/C=C2/C(=O)NN(c3ccc(C)c(Cl)c3)C2=O)cc([N+](=O)[O-])c1O`, the Potency in assay [1] was 8.49 µM (active). Also, the Potency result in assay [2], in assay [3], in assay [4], in assay [5] and in assay [6] was “inactive” throughout.

Consider `CCOC(=O)C1=CCN(S(=O)(=O)c2ccc(C)cc2)C1c1cccs1` (stereo unspecified), for which the Potency entry in assay [1], in assay [2] and in assay [4] was “inactive” throughout. Further, the activation was 5.63% [at 17.1 µM, percent relative to cAMP agonist control] in assay [3] and 22.8% [at 30.8 µM] in assay [6]. Moreover, the activity change, negative = inhibition in assay [5] is 6.49% [at 30.8 µM].

As to `CN(Cc1ccccc1N1CCCC1)C(=O)c1cc2cc(Cl)ccc2o1`, the Potency result in assay [1], in assay [2], in assay [3], in assay [4], in assay [5] and in assay [6] was “inactive” each time.

For the molecule `O=C(CC[C@H]1O[C@@H](n2ccc(=O)[nH]c2=O)[C@H](O)[C@@H]1O)NCc1cccc2ccccc12`, the Potency result in assay [1], in assay [2], in assay [3], in assay [4], in assay [5] and in assay [6] was “inactive” each time.

On to `Cc1cc(C)c(C(=O)c2cccs2)c(C)c1`, for which the Potency result in assay [1], in assay [2], in assay [3], in assay [4], in assay [5] and in assay [6] was “inactive” in each case.
